Settings in all cases: concentration: 1 μM,replicates: in singlicate; n = 1
Assay [1] deals with T1, DCAMKL2.
T1 construct: gene DCLK2

In assay [2] the test system is T2, DCAMKL3.
T2 construct: gene DCLK3

Assay [3] relates to DDR1.
Assay [4] relates to DDR2.
Assay [5] deals with T3, DLK.
T3 construct: gene MAP3K12

Assay [6] has as its system T4, DMPK2.
T4 construct: gene CDC42BPG

In assay [7] the test system is DMPK.
Assay [8] concerns T5, DRAK1.
T5 construct: gene STK17A

The subject of assay [9] is T6, DRAK2.
T6 construct: gene STK17B

In assay [10] the test system is DYRK1A.
Assay [11] has as its system DYRK1B.
Assay [12] relates to DYRK2.
The test system of assay [13] is EGFR.
For assay [14], the system named is EIF2AK1.
In assay [15] the test system is EPHA1.
Assay [16] has as its system EPHA2.
Assay [17] deals with EPHA3.
The subject of assay [18] is EPHA4.
In assay [19] the test system is EPHA5.
The subject of assay [20] is EPHA6.
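Further: KINOMEscan kinase panel screen.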

`Cn1ccc2ncnc(Oc3ccc(NC(=O)Nc4cccc(C(F)(F)F)c4)c(F)c3)c21`: the “%Inh” value in [1] was found to be 18%; in assay [2] it was 17%; in [3] it was 96.9%; in assay [4], 100%; in [5], 0%; in assay [6] it was 4%. The “%Inh” value in assay [7] is recorded as 0%; in assay [8], 0%; in assay [9], 24%; in [10], 0%; in assay [11], 0%; in assay [12], 0%. Further, the “%Inh” value was found to be 12% in [13]; 0% in assay [14]; 51% in assay [15]; 94.6% in assay [16]; 58% in assay [17]; 85% in assay [18]. In addition, the “%Inh” value in [19] was found to be 85%; in [20] it was 97.7%.

`FC(F)(F)c1cc(Br)cc(Nc2nccc(-c3cnn4ncccc34)n2)c1` [GW810578]: the “%Inh” value in assay [1] was 15%; in assay [2] it was 16%; in assay [3], 0%; in assay [4] it was 16%; in assay [5] it was 0%; in [6] it was 20%. The “%Inh” value in [7] came to 15%; in [8] it was 8%; in assay [9], 36%; in [10], 99.6%; in assay [11], 98.3%; in assay [12], 47%. The “%Inh” value in assay [13] was 16%; in assay [14] it was 0%; in assay [15], 11%; in assay [16], 0%; in assay [17], 7%; in [18] it was 15%. Also, the “%Inh” value was found to be 26% in [19] and 18% in [20].

`Cc1ccc(Nc2ccnc(Nc3ccc4c(c3)CS(=O)(=O)C4)n2)cc1O.Cl` [GW579362]: the “%Inh” value is 0% in assay [1]; 0% in [2]; 86% in assay [3]; 78% in assay [4]; 78% in [5]; 30% in [6]. Also, the “%Inh” value in assay [7] came to 0%; in [8] it was 45%; in [9] it was 57%; in assay [10], 38%; in assay [11], 48%; in assay [12], 88%. Also, the “%Inh” value in assay [13] is reported as 55%; in assay [14] it was 17%; in assay [15], 91.3%; in assay [16], 83%; in assay [17] it was 78%; in [18], 53%. In addition, the “%Inh” value is listed as 32% in assay [19] and 53% in assay [20].

With `COC(=O)c1cccc(NC(=O)NC2CCN(c3ccnc(NCc4ccc(F)cc4)n3)CC2)c1` [GSK1379860], the “%Inh” value in assay [1] was found to be 18%; in assay [2] it was 3%; in assay [3], 18%; in assay [4], 0%; in [5] it was 17%; in [6], 12%. Also, the “%Inh” value in [7] turned out to be 0%; in [8], 0%; in [9], 34%; in assay [10] it was 18%; in [11] it was 21%; in assay [12] it was 2%. The “%Inh” value in [13] amounted to 51%; in [14], 0%; in assay [15] it was 0%; in assay [16], 10%; in assay [17], 0%; in [18], 6%. For the same compound, the results for the “%Inh” value in assay [19] and in assay [20] were 0% and 8%, respectively.

For `O=C(Nc1ccccc1)c1cccc(Oc2ccc3nccn3n2)c1`, the “%Inh” value in [1] is recorded as 40%; in [2], 0%; in [3], 45%; in assay [4], 42%; in assay [5] it was 1%; in assay [6] it was 6%. Moreover, the “%Inh” value in assay [7] was found to be 11%; in assay [8], 7%; in [9], 14%; in assay [10], 0%; in [11], 28%; in assay [12], 0%. Also, the “%Inh” value in assay [13] is 3%; in assay [14] it was 0%; in assay [15], 7%; in assay [16], 19%; in assay [17], 0%; in assay [18], 4%. Moreover, the “%Inh” value was 0% in assay [19] and 2% in assay [20].

As for `CCn1c(-c2nonc2N)nc2cncc(CNC3CCNCC3)c21.Cl` [SB-747651], the “%Inh” value was found to be 0% in assay [1]; 7% in assay [2]; 19% in assay [3]; 25% in assay [4]; 23% in assay [5]; 0% in assay [6]. The “%Inh” value in [7] came out at 27%; in [8], 6%; in [9], 0%; in [10], 56%; in [11], 12%; in assay [12], 25%. Besides, the “%Inh” value stood at 35% in [13]; 2% in assay [14]; 6% in assay [15]; 0% in assay [16]; 0% in [17]; 9% in assay [18]. The entries for the “%Inh” value in [19] and in assay [20] were 0% and 3%, respectively.

On to `C[C@@H]1CNc2c(sc3ccc4nc(-c5ccncc5)ccc4c23)C(=O)N1`, for which the “%Inh” value in assay [1] worked out at 0%; in assay [2], 55%; in assay [3], 0%; in [4], 0%; in assay [5], 0%; in assay [6], 0%. For the same compound, the “%Inh” value in [7] was 27%; in assay [8] it was 99%; in assay [9], 98.3%; in assay [10] it was 99.7%; in assay [11], 88%; in assay [12] it was 18%. In addition, the “%Inh” value in assay [13] worked out at 0%; in assay [14] it was 12%; in [15] it was 7%; in assay [16], 0%; in assay [17] it was 0%; in [18], 15%. The “%Inh” value turned out to be 1% in assay [19] and 11% in assay [20].

On to `CC(C)c1nc(-c2cccc(NS(=O)(=O)c3ccccc3)c2)c(-c2ccnc(Nc3ccc4c(c3)CN(C)CC4)n2)s1` [GSK1649598], for which the “%Inh” value came out at 17% in assay [1]; 17% in assay [2]; 100% in assay [3]; 42% in assay [4]; 69% in [5]; 61% in assay [6]. The “%Inh” value in assay [7] is recorded as 0%; in [8], 0%; in [9] it was 0%; in assay [10], 4%; in assay [11], 20%; in assay [12], 23%. Moreover, the “%Inh” value is on record as 84% in assay [13]; 95.1% in [14]; 93.2% in assay [15]; 33% in assay [16]; 44% in [17]; 21% in assay [18]. Also, the “%Inh” value in assay [19] is on record as 0%; in [20], 66%.

Consider `COc1cccc(C2=C(Nc3cccc(Cl)c3)C(=O)NC2=O)c1` [SB-341556], for which the “%Inh” value was 0% in assay [1]; 31% in assay [2]; 16% in [3]; 0% in [4]; 0% in [5]; 0% in assay [6]. Besides, the “%Inh” value was determined as 6% in assay [7]; 0% in assay [8]; 0% in assay [9]; 55% in [10]; 0% in assay [11]; 2% in assay [12]. Moreover, the “%Inh” value is 25% in assay [13]; 9% in assay [14]; 18% in assay [15]; 19% in [16]; 0% in [17]; 23% in [18]. Further, the “%Inh” value was found to be 0% in assay [19] and 13% in assay [20].

Values taken from PMC5540273 (PLoS ONE, 2017).
